We go through 7 compounds from paper PMC5540273 (PLoS ONE, 2017).

Among the test systems are PLK2; PLK3; PLK4; PRKCD; PRKCE; PRKCH; PRKCI; PRKCQ; PRKD1; PRKD2; PRKD3; PRKG1; PRKG2; PRKX; PRP4; QSK; RAF1; RET.
What all share (settings): concentration: 1 μM,replicates: in singlicate; n = 1
A further test concerns T1, PRKR.
T1 construct: gene EIF2AK2

In the next test the test system is T2, PYK2.
T2 construct: gene PTK2B
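Note: KINOMEscan kinase panel screen.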

With `Cc1ccc(-n2nc(C(C)(C)C)cc2NC(=O)Nc2ccc(OCCN3CCOCC3)c3ccccc23)cc1` [GW839464], the “%Inh” value in the test with PLK2 was 0%; in the test on PLK3 it was 0%; in the test on PLK4 it was 2%; in the test with PRKCD, 21%; in the test on PRKCE, 15%; in the test with PRKCH, 0%. In addition, the “%Inh” value in the test on PRKCI came to 20%; in the test with PRKCQ it was 0%; in the test on PRKD1, 0%; in the test with PRKD2 it was 20%; with PRKD3, 16%; in the test on PRKG1, 0%. Moreover, the “%Inh” value in the test on PRKG2 turned out to be 3%; in the test with PRKR, 8%; with PRKX it was 0%; with PRP4, 15%; in the test on QSK, 1%; in the test on RAF1 it was 26%. The “%Inh” value with RET came to 54%.
Consider `C[C@@H]1CCN(C(=O)CC#N)C[C@@H]1N(C)c1ncnc2[nH]ccc12`, for which the “%Inh” value with PLK2 is reported as 0%; in the test with PLK3, 0%; with PLK4 it was 0%; in the test on PRKCD, 18%; in the test with PRKCE it was 45%; with PRKCH, 12%. Besides, the “%Inh” value is recorded as 5% in the test on PRKCI; 0% in the test with PRKCQ; 0% with PRKD1; 0% in the test on PRKD2; 14% with PRKD3; 14% in the test with PRKG1. Also, the “%Inh” value in the test with PRKG2, in the test with PRKR, in the test on PRKX, in the test on PRP4, with QSK and with RAF1 was 0% in each case.
With `C[C@H]1Oc2cc(cnc2N)-c2c(nn(C)c2C#N)CN(C)C(=O)c2ccc(F)cc21`, the “%Inh” value with PLK2 is reported as 0%; in the test on PLK3, 0%; in the test on PLK4, 97.9%; with PRKCD it was 15%; in the test on PRKCE, 0%; in the test on PRKCH, 12%. Moreover, the “%Inh” value in the test on PRKCI is given as 21%; in the test with PRKCQ, 12%; in the test with PRKD1 it was 0%; with PRKD2, 12%; in the test on PRKD3, 8%; in the test with PRKG1, 0%. For the same compound, the “%Inh” value in the test on PRKG2 was found to be 10%; with PRKR, 0%; with PRKX it was 7%; in the test on PRP4 it was 0%; in the test on PYK2 it was 99.6%; in the test with QSK, 0%. Also, the “%Inh” value in the test with RAF1 is listed as 0%; in the test with RET, 22%.
In the case of `CCN(CC)CCCCNc1ncc2cc(-c3c(Cl)cccc3Cl)c(NC(=O)NC(C)(C)C)nc2n1`, the “%Inh” value in the test on PLK2 is reported as 5%; in the test on PLK3, 7%; with PLK4 it was 13%; with PRKCD, 22%; with PRKCE it was 74%; with PRKCH, 0%. Besides, the “%Inh” value with PRKCI is given as 19%; in the test on PRKCQ, 0%; with PRKD1, 28%; with PRKD2, 5%; in the test on PRKD3, 25%; in the test on PRKG1, 2%. The “%Inh” value was determined as 7% in the test with PRKG2; 0% in the test on PRKR; 0% with PRKX; 0% with PRP4; 4% in the test with PYK2; 39% in the test on QSK. In addition, the “%Inh” value with RAF1 is on record as 87%; in the test with RET, 96.5%.
On to `COc1ccc(C[C@@H](CN)NC(=O)c2cc(Br)c(-c3ccnc4[nH]ccc34)s2)cc1.Cl.Cl` [GSK1389063], for which the “%Inh” value in the test with PLK2 turned out to be 27%; with PLK3, 27%; in the test on PLK4, 34%; with PRKCD, 99.8%; with PRKCE, 98.2%; in the test on PRKCH it was 99.4%. Besides, the “%Inh” value in the test on PRKCI was determined as 56%; in the test with PRKCQ, 92.4%; with PRKD1, 83%; with PRKD2, 85%; in the test on PRKD3, 94.4%; in the test on PRKG1, 98.7%. The “%Inh” value with PRKG2 is 98.9%; in the test with PRKR, 1%; with PRKX, 94.2%; with PRP4, 18%; in the test on PYK2, 47%; with QSK, 0%. In addition, the “%Inh” value is listed as 5% in the test with RAF1 and 98.4% in the test on RET.
For `CN(C)CC(O)COc1ccc(Nc2nccc(-c3cnn4nc(N5CCOCC5)ccc34)n2)cc1` (centres unmarked) [GW767488], the “%Inh” value in the test on PLK2 is 28%; in the test on PLK3, 35%; in the test with PLK4, 63%; with PRKCD it was 14%; with PRKCE, 0%; with PRKCH it was 0%. In addition, the “%Inh” value is 36% in the test with PRKCI; 21% in the test with PRKCQ; 93.7% in the test with PRKD1; 98.2% with PRKD2; 93.6% with PRKD3; 0% in the test on PRKG1. In addition, the “%Inh” value in the test with PRKG2 stood at 50%; in the test with PRKR, 59%; in the test on PRKX, 8%; in the test with PRP4, 2%; in the test on PYK2 it was 29%; with QSK, 43%. Moreover, the “%Inh” value in the test on RAF1 was determined as 6%; in the test with RET, 17%.
As to `NC(=O)c1cc(-c2ccccc2)cc2c(C3CCNCC3)c[nH]c12` [GSK301362], the “%Inh” value with PLK2 was found to be 34%; in the test with PLK3 it was 0%; with PLK4 it was 0%; with PRKCD, 40%; with PRKCE it was 46%; in the test with PRKCH, 71%. The “%Inh” value with PRKCI is given as 35%; with PRKCQ, 64%; in the test on PRKD1 it was 37%; in the test on PRKD2 it was 2%; in the test with PRKD3 it was 29%; in the test on PRKG1 it was 5%. Further, the “%Inh” value in the test with PRKG2 is 0%; in the test on PRKR, 0%; in the test with PRKX, 36%; with PRP4 it was 2%; with PYK2 it was 37%; with QSK it was 13%. In addition, the “%Inh” value in the test with RAF1 was determined as 3%; with RET it was 7%.
